Experiments:
Test in all cases: PBM binding z-score (relative to random genomic background probes); higher = stronger binding; sequences stand for … in GC…GCGATTGACAGCGTAGAATGAAGG
[1] = system: RARb homodimer (NR concentration 270 nM)
Procedure, shortened: (§1)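 Antibodies against each partner of ligand-free nuclear receptor dimers (one per run) detected binding on custom Agilent 4×180K protein-binding microarrays after 1 h incubation. The double-stranded probes had 34-nt variable regions carrying direct-repeat seeds, single-nucleotide variants, half-site ablations and random human genomic background sequences. Binding z-scores, from regression-normalized fluorescence, use the random background probes as reference.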

[2] = system: RARg homodimer (NR concentration 270 nM)
Procedure, shortened: as §1

[3] = system: RXRa DBDmut IVT, anti-RXR (DBD mutation: RXRa K156A/R161A, NR concentration 90 nM)
Procedure, shortened: as §1

[4] = system: RXRa homodimer (NR concentration 180 nM)
Procedure, shortened: as §1

[5] = system: THRa:RXRa (NR concentration 90 nM, RXRa partner concentration 90 nM)
Procedure, shortened: as §1

[6] = system: THRa homodimer (NR concentration 90 nM)
Procedure, shortened: as §1

[7] = system: VDR homodimer (NR concentration 270 nM)
Procedure, shortened: as §1

Sequence	PBM binding z-score [1]	PBM binding z-score [2]	PBM binding z-score [3]	PBM binding z-score [4]	PBM binding z-score [5]	PBM binding z-score [6]	PBM binding z-score [7]
GCTCGGAGGACAAGGTCAGGGCTTTGTCCGTAGA	3.31	4.39	0.229	3.18	3.22	1.75	0.358
CCTAGTTGGTCAAGGTCACACATGCTATAGGTAC	4.33	4.71	2.2	4.11	3.96	4.12	3.99
TAGCCTAGGTCATTCAGGGGGCAGTATAGAAAGC	4.09	5.84	2.37	4.33	3.8	2.11	3.36
TAGCCTAGGTCATTTGGCCAGTATAGTACGCATC	2.59	4.08	1.99	2.73	2.65	0.679	1.27
CGTCCAAGGTCAAAGGTCACTGAAGAGATGACGG	5.74	8.6	4.13	10.1	4.9	3.25	4.21
GCTGCTAGGTCAACTGAAGGTCAGCTAAAGCTCG	5.31	7.38	1.68	4.88	4.03	1.66	1
GCTTACGGGTCAAAAGTTATAGCATGAATAGAAT	2.05	3.15	1.93	4.84	2.08	-0.478	0.684
ACTCGGAGGACAAACGTCAGAGCTACGCCAGTGA	0.0238	1.15	0.497	-0.425	0.312	-0.476	-0.183
TCTGCTATGTCAACGATGGTCAGCTAATCTGCTA	0.0556	0.346	0.208	-0.181	-0.297	-1.24	-1.12
GATACAGGGTCAACTAGAGGCCAGAGTATGGAAA	3.92	5.56	2.92	6.53	3.79	0.92	2.44
GATACAGGGTCAGCTAGAGGTCAGAGTATGGAAA	5.26	7.07	1.95	7.42	4.49	1.85	3.45
CCTTACGGGTCACTCCAGGTTCTAGCATCGGAGT	2.64	4.07	1.4	4.18	4.32	0.0825	1.07
TCTCGGAGGACACGAAACGTCAGAGCTCGACATC	0.176	1.27	0.694	0.0278	1.1	0.276	-0.34
ATCTCTAGGTAACAAGGTCAGTGAAAGAGAGGAC	3.49	3.28	0.451	2.26	3.07	2.37	1.78
GATACGGGGTCAGCTAGAGGCCAGAGTATGGAAA	4.12	6.6	3.39	7.4	4.28	1.14	2.68
TAGCCTAGCTCATTCAGGGGCCAGTATAGAAAGC	-0.0305	-0.378	-0.495	-0.481	-0.465	-0.799	-0.369
CAAACTAGGTCAAAGGTCAAACTCGAGCCAACCA	5.32	8.15	3.04	10.5	4.85	2.14	4.14
GCTGCTAGGTCAACTGATGGTGAGCTAAAGCTCG	3.06	5.32	1.5	2.69	2.86	0.689	-0.42
CAACCTAGGTCACCGGAAGGTCAAAGTCCGCATG	5.77	8.03	2.46	7.71	4.63	3.03	4.09
GATACAGGGTGAAGGCCAGAGTACGCGTATTGAT	0.673	0.704	-0.695	0.721	–	-0.473	-0.248
CGAACTAGGTCACCAGGACAGTTAAGAGGTTGGA	3.53	5.1	1.21	3.22	3.41	1.68	0.347
CCTACTGGGTCATTCAGAGGTCATTGATCATATG	5.21	5.46	2.77	5.75	4.32	2.15	4.41
AGTCAAAGTTCAGGACGAGGTACCGTAAAGCACG	3.04	4.98	2.91	3.07	2.66	0.724	1.78
CCTTACGGGTCCCTGACAGGTTATAGCATTTGGA	0.357	0.233	-0.553	0.295	0.389	-0.0756	0.0432
CAAACCAGGTCACGAAAGGTCAAAGTCGAATGAC	5.97	9.05	2.9	–	5.23	3.86	4.47
TCTCGGAGGACACGAAAGGTCAGTGCTCGACATC	4.96	5.21	1.23	3.34	3.49	1.51	1.24
CCTAGTTGGTCAGGAGGTCACAAACCGGATATGA	3.97	4.1	0.534	4.38	3.31	2.01	2.44
ACTCGGAGGACAAAGGTCACAGCTACGCCAGTGA	5.26	6.99	1.55	–	4.23	1.62	2.46

Source: the supplement of paper PMC6555819
